Reference: the supplement of paper PMC13094657
± gives the standard deviation of the averaged measurements.

test system: MDA-MB-231; test: cell viability relative to vehicle unstimulated control (fraction); higher = more viable cells; conditions: pre-treatment time: 18 h then 24 h IFNg/TNF
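For cell viability relative to vehicle unstimulated control in this document: viability of the cells left after supernatant collection, read with Deep Blue dye added for 4 h, as absorbance at 570 nm minus 600 nm.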

Row | Structure (SMILES) | cell viability
1 | C[C@@]1(C(=O)O)CC[C@]2(C)CC[C@]3(C)C4=CC(=O)c5c(cc(O)c(O)c5C=O)[C@]4(C)CC[C@@]3(C)[C@@H]2C1 [Demethylzeylasteral] (compound dose: 10 uM) | 0.786 ± 0.1
2 | CC(=O)OC(C)(C)/C=C/C(=O)[C@](C)(O)[C@H]1[C@H](O)C[C@@]2(C)[C@@H]3CC=C4[C@H](C[C@H](O)C(=O)C4(C)C)[C@]3(C)C(=O)C[C@]12C [Cucurbitacin B] (compound dose: 10 uM) | 0.396 ± 0.061
3 | C[C@@H]1CC[C@H]2[C@@H](C)C(=O)O[C@@H]3O[C@@]4(C)CC[C@@H]1[C@]32OO4 [Artemisinin] (compound dose: 10 uM) | 1.06 ± 0.079
4 | CC1=C[C@]23C(=O)[C@@H](C=C(COC(=O)c4ccccc4)[C@@H](O)[C@]2(O)[C@H]1OC(=O)c1ccccc1)[C@H]1[C@@H](C[C@H]3C)C1(C)C [Ingenol 3,20-dibenzoate] (compound dose: 10 uM) | 1.05 ± 0.061
5 | C=C1[C@@H]2CC[C@H]3[C@]4(C)C[C@H](O[C@@H]5O[C@H](CO)[C@@H](OS(=O)(=O)O)[C@H](OS(=O)(=O)O)[C@H]5OC(=O)CC(C)C)CC(C(=O)O)(C(=O)O)[C@H]4CC[C@]3(C2)[C@H]1O [Carboxyatractyloside (dipotassium)] (compound dose: 10 uM) | 1.03 ± 0.071
6 | COc1cc2c(cc1OC)-c1c(OC)c(OC)cc3c1[C@H](C2)N(C)CC3 [(S)-Glaucine (Alkaloid purified from Papaver somniferum)] | 0.967 ± 0.013
7 | O=C1C=C2C=C[C@@H]3C[C@@]2(O1)[C@H]1CCCCN31 [Securinine] (compound dose: 10 uM) | 0.89
8 | C=C(C)C(=O)O[C@H]1[C@@H]2[C@H](C)C(=O)O[C@@H]2C[C@@H](C)[C@@H]2C=CC(=O)[C@]21C [Arnicolide D] (compound dose: 10 uM) | 0.784 ± 0.08

test system: MDA-MB-231; test: kynurenine production, fold change vs DMSO IFNg/TNF control; higher = more kynurenine produced (less inhibition); conditions: pre-treatment time: 18 h then 24 h IFNg/TNF
In short: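 Fold change over cytokine-stimulated vehicle wells on the same plate is the measure used for kynurenine production, averaged across duplicate plates in the first screening round. MDA-MB-231 cells, seeded 24 h beforehand at 7 × 10^4/well in 96-well plates, were pre-treated 18 h with each natural product in 0.1% DMSO and stimulated 24 h at 37°C with IFNγ (1 U/ml) and TNF (6.25 ng/ml). Supernatants were read at 492 nm following trichloroacetic acid and p-dimethylaminobenzaldehyde treatment, against 0–100 μM standards.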

Row | Structure (SMILES) | kynurenine production
9 | CC(=O)O[C@@H]1[C@H]2[C@@H](OC(=O)Cc3ccccc3)[C@@H](C)C[C@]2(OC(C)=O)C(=O)/C(C)=C/[C@@H]2[C@H](CC[C@]13CO3)C2(C)C [Euphorbia Factor L1] (compound dose: 10 uM) | 1.11 ± 0.0098
10 | C[C@@H]1C(=O)O[C@H]2[C@H](O)[C@@]34O[C@@H]5OC(=O)[C@H](O)[C@@]56[C@H](C(C)(C)C)[C@H](O)C(OC3=O)[C@]64[C@@]12O (stereo not given in full) [Ginkgolide C] (compound dose: 10 uM) | 0.947 ± 0.088
11 | CC(C)[C@]12O[C@H]1[C@@H]1O[C@@]13[C@@]1(C)CCC4=C(COC4=O)[C@@H]1C[C@@H]1O[C@@]13C2=O [Triptonide] (compound dose: 10 uM) | 0.218 ± 0.019
12 | COC(=O)[C@]1(C)CC[C@]2(C)CC[C@]3(C)C4=CC=C5C(=CC(=O)C(O)=C5C)[C@]4(C)CC[C@@]3(C)[C@@H]2C1 [Pristimerin] (compound dose: 10 uM) | 0.0819 ± 0.0029
13 | CC(C)=CCC[C@](C)(O)[C@H]1CC[C@]2(C)[C@@H]1[C@H](O)C[C@@H]1[C@@]3(C)CC[C@H](O[C@@H]4O[C@H](CO)[C@@H](O)[C@H](O)[C@H]4O)C(C)(C)[C@@H]3CC[C@]12C [Ginsenoside Rh2] (compound dose: 10 uM) | 0.84 ± 0.19
14 | C=C1[C@H](OC(=O)c2ccccc2)C[C@H]2[C@@H](/C=C(\C)C(=O)[C@@]3(OC(C)=O)C[C@H](C)[C@H](OC(=O)c4ccccc4)[C@@H]3[C@H]1OC(C)=O)C2(C)C [Euphorbia Factor L2] (compound dose: 10 uM) | 0.5 ± 0.15
15 | C=C1[C@H](OC(C)=O)[C@@H](OC(=O)c2ccccc2)[C@@H](OC(C)=O)C(C)(C)[C@H]2O[C@](O)([C@@H](C)C2=O)[C@@]2(OC(C)=O)C[C@H](C)[C@H](OC(C)=O)[C@@H]2[C@H]1OC(C)=O [Kansuinine A] (compound dose: 10 uM) | 0.709 ± 0.031
16 | Cc1cc(O)c2c(=O)c3c(O)cc(O)c4c5c(O)cc(O)c6c(=O)c7c(O)cc(C)c8c1c2c(c34)c(c78)c65 [Hypericin] (compound dose: 10 uM) | 0.103 ± 0.063
17 | C=C[C@H]1[C@H](O[C@@H]2O[C@H](CO)[C@@H](O)[C@H](O)[C@H]2O)OC=C2C(=O)OCC[C@H]21 [Sweroside] (compound dose: 10 uM) | 0.832 ± 0.17
18 | C[C@]1(C(=O)O)CCC[C@]2(C)c3cc(O)ccc3CC[C@@H]12 [Podocarpic acid] (compound dose: 10 uM) | 0.852 ± 0.12
19 | CC(C)(O)/C=C/C(=O)[C@](C)(O)[C@H]1[C@H](O)C[C@@]2(C)[C@@H]3CC=C4[C@@H](C[C@H](O)C(=O)C4(C)C)[C@]3(C)C(=O)C[C@]12C [Cucurbitacin D] (compound dose: 10 uM) | 0.326 ± 0.083
20 | COc1ccc2c3c1O[C@H]1CC(=O)C=C[C@@]31CCN(C)C2 [Galanthaminone] (compound dose: 10 uM) | 0.7845 ± 0.0068
21 | COc1cc2c(c(OC)c1OC)-c1ccc(OC)c(=O)cc1[C@@H](NC(C)=O)CC2 [Colchicine] (compound dose: 10 uM) | 0.234 ± 0.046
22 | CC(C)[C@]12O[C@H]1[C@@H]1O[C@]13[C@]1(O[C@H]1C[C@H]1C4=C(CC[C@@]13C)C(=O)OC4)[C@@H]2O [Triptolide] (compound dose: 10 uM) | 0.152 ± 0.021
23 | C=C1CC[C@H]2[C@@H](/C=C(\C)C(=O)[C@@]3(O)C[C@H](C)[C@H](O)[C@@H]3[C@@H]1O)C2(C)C [Lathyrol] (compound dose: 10 uM) | 0.849 ± 0.095
24 | COc1cc2c(cc1OC)-c1c(OC)c(OC)cc3c1[C@H](C2)N(C)CC3 [(S)-Glaucine (commercial standard)] | 0.852 ± 0.067
25 | COc1cc(C(=O)O[C@H]2[C@@H]3C=CO[C@@H](O[C@@H]4O[C@H](CO)[C@@H](O)[C@H](O)[C@H]4O)[C@@H]3[C@@]3(CO)O[C@@H]23)ccc1O [Picroside II] (compound dose: 10 uM) | 0.919 ± 0.16
26 | CC(C)c1ccc2c(c1O)CC[C@H]1C3=C(CC[C@]21C)C(=O)OC3 [Triptophenolide] (compound dose: 10 uM) | 0.815 ± 0.17
27 | CC(=O)O[C@H]1[C@H]2[C@@H](OC(=O)Cc3ccccc3)[C@@H](C)C[C@]2(OC(C)=O)C(=O)/C(C)=C/[C@@H]2[C@H](CC[C@@]13CO3)C2(C)C [Euphorbiasteroid] (compound dose: 10 uM) | 0.997 ± 0.02
28 | C[C@@]1(C(=O)O)CC[C@]2(C)CC[C@]3(C)C4=CC(=O)c5c(cc(O)c(O)c5C=O)[C@]4(C)CC[C@@]3(C)[C@@H]2C1 [Demethylzeylasteral] (compound dose: 10 uM) | 0.294 ± 0.022
29 | CC(=O)OC(C)(C)/C=C/C(=O)[C@](C)(O)[C@H]1[C@H](O)C[C@@]2(C)[C@@H]3CC=C4[C@H](C[C@H](O)C(=O)C4(C)C)[C@]3(C)C(=O)C[C@]12C [Cucurbitacin B] (compound dose: 10 uM) | 0.189 ± 0.096
30 | C[C@@H]1CC[C@H]2[C@@H](C)C(=O)O[C@@H]3O[C@@]4(C)CC[C@@H]1[C@]32OO4 [Artemisinin] (compound dose: 10 uM) | 0.581 ± 0.11
31 | CC1=C[C@]23C(=O)[C@@H](C=C(COC(=O)c4ccccc4)[C@@H](O)[C@]2(O)[C@H]1OC(=O)c1ccccc1)[C@H]1[C@@H](C[C@H]3C)C1(C)C [Ingenol 3,20-dibenzoate] (compound dose: 10 uM) | 0.6413 ± 0.0018
32 | C=C1[C@@H]2CC[C@H]3[C@]4(C)C[C@H](O[C@@H]5O[C@H](CO)[C@@H](OS(=O)(=O)O)[C@H](OS(=O)(=O)O)[C@H]5OC(=O)CC(C)C)CC(C(=O)O)(C(=O)O)[C@H]4CC[C@]3(C2)[C@H]1O [Carboxyatractyloside (dipotassium)] (compound dose: 10 uM) | 0.825 ± 0.43
33 | COc1cc2c(cc1OC)-c1c(OC)c(OC)cc3c1[C@H](C2)N(C)CC3 [(S)-Glaucine (Alkaloid purified from Papaver somniferum)] | 0.905 ± 0.052
34 | O=C1C=C2C=C[C@@H]3C[C@@]2(O1)[C@H]1CCCCN31 [Securinine] (compound dose: 10 uM) | 0.213 ± 0.096
35 | C=C(C)C(=O)O[C@H]1[C@@H]2[C@H](C)C(=O)O[C@@H]2C[C@@H](C)[C@@H]2C=CC(=O)[C@]21C [Arnicolide D] (compound dose: 10 uM) | 0.153 ± 0.067
